Results as given in PubChem BioAssay (NCATS).
“And” between values parts separate entries of the source, which are not always exact repeats. Equal values may be shown once. Inconclusive results are not listed. The source made the active and inactive calls. Unless noted, calls follow the shape of the dose curve; as a rule, active = well fitted curve in the direction sought with a large enough effect; inconclusive = small, poorly fitted or top-dose-only effect, or another doubt; inactive = no such curve, though single readings can be large; an effect the other way counts as inactive or inconclusive.

Columns and labels:
[1] = Cellular Toxicity (caspase-3) Jurkat (AID 655); conditions: Jurkat caspase-3 activation, luminescence, DMSO = 0%, tamoxifen = 100%; at 92.2 µM (top of the series);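 also: cells exposed to compound for 16 h at 37 °C before reading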
Summary of the method: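 Caspase 3/7 activation is scored as increased luminescence in Jurkat cells cultured with compound for 16 hours in complete medium. AC50 values come from Hill fits of qHTS concentration-response data normalized to DMSO and 100 uM tamoxifen controls.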

[2] = Cellular Toxicity (caspase-3) HUV-EC-C (AID 656)
Summary of the method: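 Read-out: luminescence proportional to caspase 3/7 activity, measured 20 min after adding Caspase-Glo 3/7 reagent. Cells (HUV-EC-C) had received compound for 16 hr at 37°C. Increases relative to DMSO and 100 uM tamoxifen gave concentration-response AC50 values.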

[3] = Cellular Toxicity (caspase-3) SHSY5Y (AID 657)
Summary of the method: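 Cells plated and incubated 5 h at 37 °C, dosed over a concentration range, incubated 16 h, then given Caspase-Glo 3/7 reagent for 1 h at room temperature before luminescence reading. Staurosporine (10 uM) defined full stimulation.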

[4] = Cellular Toxicity (caspase-3) BJ (AID 658)
Summary of the method: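 Readout: Caspase-Glo 3/7 luminescence increase in BJ cells after 16 hr treatment at 37 °C. Staurosporine and tamoxifen served as positive controls; AC50 values came from Hill modelling of data normalized to DMSO and 10 uM staurosporine.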

[5] = Cellular Toxicity (caspase-3) MRC-5 (AID 659)
Summary of the method: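 Concentration-dependent caspase 3/7 activation is measured in human normal lung fibroblasts (MRC-5) following 16-hour treatment. AC50 values come from standard Hill-equation modeling of luminescence normalized to DMSO and 10 uM staurosporine.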

[6] = Cellular Toxicity (caspase-3) Mesangial (AID 660);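 also: cells exposed to compound for 16 h before the caspase read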
Summary of the method: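 Human renal glomerular mesangial cells, 1000/well, 5 h at 37 C before 16 h compound treatment. Caspase-Glo 3/7 luminescence after 20 min; normalized to DMSO and 100 uM tamoxifen, AC50 from Hill fit.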

[7] = Cellular Toxicity (caspase-3) SK-N-SH (AID 661)
Summary of the method: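 Human SK-N-SH neuroblastoma cells, 1500/well, were exposed to compounds for 16 hours at 37 °C. Caspase-Glo 3/7 luminescence was normalized to DMSO (basal) and 10 uM staurosporine (100%), and AC50 came from a Hill fit.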

[8] = Cellular Toxicity (caspase-3) H-4-II-E (AID 663)
Summary of the method: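 Apoptosis induction is scored as increased luminescence from caspase 3/7 substrate cleavage in rat hepatoma H-4-II-E cells exposed to compound for 16 hr. Activity is scaled between DMSO and 100 uM tamoxifen.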

[9] = Cellular Toxicity (caspase-3) Hek293 (AID 664);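 also: cells exposed to compound for 16 h at 37 °C before readout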
Summary of the method: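 HEK293 cells in complete medium treated 16 h at 37 °C, then Caspase-Glo 3/7 luminescence read after 20 min at room temperature. Normalized to DMSO and 100 uM tamoxifen; AC50 from Hill fit of concentration-response.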

[10] = Cellular Toxicity (caspase-3) N2a (AID 665); conditions: N2a cells, luminescence, normalized: DMSO 0%, 10 µM staurosporine 100%; at 92.2 µM (top of the series);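 also: compound exposure lasted 16 h at 37 °C before readout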
Summary of the method: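 Mouse N2a neuroblastoma cells, 1500 per well, treated 16 h at 37 °C in complete medium; caspase-3/7 activity by Caspase-Glo luminescence after 1 h. Normalized to DMSO and 10 uM staurosporine; AC50 from Hill fits.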

[11] = MultiTox-Fluor Cytotoxicity Assay - LYMP1-001 - Dead Cells (AID 946);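 also: 0% = DMSO and 100% = tetraoctylammonium bromide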
Summary of the method: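 In this qHTS, 15 uM tetraoctylammonium bromide defined 100% and DMSO defined basal activity. Lymphoblastoid cells (LYMP1-001, 2500 per well) received compound for 16 hr at 37 C before a fluorogenic dead-cell substrate readout at 485/520 nm.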

[12] = Cell Viability - LYMP1-002 - Assay at 16 hr (AID 948);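 also: 0% = DMSO alone and full effect = 92 µM tetraoctylammonium bromide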
Summary of the method: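 Acute cytotoxicity is scored as a concentration-dependent fall in intracellular ATP in a human lymphoblastoid line (LYMP1-002) after 16 hr compound exposure at 37 C, measured by luciferase luminescence.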

[13] = MultiTox-Fluor Cytotoxicity Assay - LYMP1-002 - Dead Cells (AID 960);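 also: 0% = DMSO and 100% = tetraoctylammonium bromide; nearly all actives have a fitted effect of over 60% in size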
Summary of the method: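 Human lymphoblastoid LYMP1-002 cells, 2500/well, treated 16 h at 37 C; dead-cell protease cleavage of bis-AAF-R110 read by fluorescence (485/520); normalized to DMSO and 15 uM tetraoctylammonium bromide; AC50 from Hill fit.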

[14] = MultiTox-Fluor Cytotoxicity Assay - LYMP1-003 - Dead Cells (AID 961);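 also: 0% = DMSO and 100% = tetraoctylammonium bromide; nearly all actives have a fitted effect of over 70% in size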
Summary of the method: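 Acute toxicity is scored as increased dead-cell protease activity in human lymphoblastoid LYMP1-003 cells after 16 h compound exposure in complete culture medium. Activity is normalized to DMSO basal and 15 uM tetraoctylammonium bromide as full response.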

[15] = MultiTox-Fluor Cytotoxicity Assay - LYMP1-003 - Live Cells (AID 962);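 also: 0% = DMSO only and full loss = 92 µM tetraoctylammonium bromide; cytotoxic hits lower the live-cell protease signal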
Summary of the method: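 LYMP1-003 lymphoblastoid cells, 2500/well in complete medium, treated 16 h at 37 C; live-cell protease cleavage of GF-AFC read by fluorescence (Ex/Em 405/510) after 60 min reagent; AC50 from Hill fits of concentration-response.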

[16] = Cell Viability - LYMP1-003 - Assay at 24 hr (AID 963);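 also: plate controls were DMSO only for no effect and tetraoctylammonium bromide positive control for full effect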
Summary of the method: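 Human lymphoblastoid LYMP1-003 cells, 2500/well, treated 24 h at 37 C in complete medium. Viability read as intracellular ATP by CellTiter-Glo luminescence after 30 min at room temperature; AC50 from Hill-equation fits of qHTS concentration-response.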

[17] = Cell Viability - LYMP1-003 - Assay at 40 hr (AID 964); also: % is scaled to controls: 0 for no effect and ±100 for the full control effect; nearly all actives have a fitted effect of over 60% in size
Summary of the method: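 LYMP1-003 human lymphoblastoid cells, 2500/well, preincubated 5 h at 37 C, then treated with compound for 40 h at 37 C. Intracellular ATP read by CellTiter-Glo luminescence after 30 min at room temperature; AC50 from Hill-equation fits.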

[18] = Cell Viability - LYMP2-011 (AID 969);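 also: cells exposed to compound for 24 hours; 0% = DMSO only and full inhibition = 92 µM tetraoctylammonium bromide; nearly all actives have a fitted effect of over 60% in size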
Summary of the method: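 2500 cells/well in complete medium, compound-treated 24 h at 37 C. Viability read as intracellular ATP by CellTiter-Glo luminescence after 30 min at room temperature. AC50 from Hill fits of qHTS concentration-response data.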

[19] = qHTS assay for small molecule disruptors of the mitochondrial membrane potential - 5 hr assay (AID 651755; calls by dose curve; also: % is scaled to controls: 0 for no effect and ±100 for the full control effect; nearly all actives have a fitted effect of over 40% in size)
Summary of the method: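 HepG2, 2,000 cells/well, overnight attach; cpd or DMSO 5 hr, 37C/5% CO2; Mito-MPS 30 min 37C; fluor 490/535 + 540/590 nm.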

[20] = qHTS assay for environmental chemicals that activate the Aryl hydrocarbon Receptor (AhR) signaling pathway (AID 651777); conditions: 1A2-DRE human hepatoma cells, luciferase, 24 h; activation: hits give high values; also: % of control where 0% means no effect; nearly all actives have a fitted effect of over 15% in size
Summary of the method: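 Quantitative HTS in stably transfected human liver-derived cells whose luciferase gene sits downstream of the CYP1A2 promoter and dioxin response element. After 24 hr exposure at 37 C, One-Glo luminescence was measured.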

COC1=CC(=O)OC(CCc2ccccc2)C1 (stereo not given)
inactive: caspase-3 activation [1] 0.972% | outcome [2] | outcome [3] | outcome [4] | outcome [5] | outcome [6] | outcome [7] | outcome [8] | outcome [9] | caspase-3 activation [10] -5.42% | Potency [11] | Potency [12] | Potency [13] | Potency [14] | Potency [15] | Potency [16] | Potency [17] | Potency [18] | Potency [19] | activation [20] 1.87%

COC1=CC(=O)O[C@@H](/C=C/c2ccc3c(c2)OCO3)C1
inactive: caspase-3 activation [1] -10% | outcome [2] | outcome [3] | outcome [4] | outcome [5] | outcome [6] | outcome [7] | outcome [8] | outcome [9] | caspase-3 activation [10] -17.2% | Potency [11] | Potency [12] | Potency [13] | Potency [14] | Potency [15] | Potency [16] | Potency [17] | Potency [18] | Potency [19] | activation [20] 3.16%

Clc1ccc2ccccc2c1
inactive: caspase-3 activation [1] 0.888% | outcome [2] | outcome [3] | outcome [4] | outcome [5] | outcome [6] | outcome [7] | outcome [8] | outcome [9] | caspase-3 activation [10] 4.04% | Potency [11] | Potency [12] | Potency [13] | Potency [14] | Potency [15] | Potency [16] | Potency [17] | Potency [18] | Potency [19] | activation [20] 0.057%

C[C@]12CC[C@H]3[C@@H](CCC4=CC(=O)CC[C@@]43C)[C@@H]1CC[C@@H]2O
inactive: caspase-3 activation [1] 4.38% | outcome [2] | outcome [3] | outcome [4] | outcome [5] | outcome [6] | outcome [7] | outcome [8] | outcome [9] | caspase-3 activation [10] 3.16% | Potency [11] | Potency [12] | Potency [13] | Potency [14] | Potency [15] | Potency [16] | Potency [17] | Potency [18] | Potency [19] | activation [20] -1.35%

c1ccc(-c2ccccc2)cc1
inactive: caspase-3 activation [1] 0.52% | outcome [2] | outcome [3] | outcome [4] | outcome [5] | outcome [6] | outcome [7] | outcome [8] | outcome [9] | caspase-3 activation [10] -1.9% | Potency [11] | Potency [12] | Potency [13] | Potency [14] | Potency [15] | Potency [16] | Potency [17] | Potency [18] | Potency [19] | activation [20] -0.623% and 2.83%

ClCBr
inactive: caspase-3 activation [1] -0.634% | outcome [2] | outcome [3] | outcome [4] | outcome [5] | outcome [6] | outcome [7] | outcome [8] | outcome [9] | caspase-3 activation [10] -2% | Potency [11] | Potency [12] | Potency [13] | Potency [14] | Potency [15] | Potency [16] | Potency [17] | Potency [18] | Potency [19] | activation [20] -0.711%

Brc1ccccc1
inactive: caspase-3 activation [1] -1.45% | outcome [2] | outcome [3] | outcome [4] | outcome [5] | outcome [6] | outcome [7] | outcome [8] | outcome [9] | caspase-3 activation [10] 0.903% | Potency [11] | Potency [12] | Potency [13] | Potency [14] | Potency [15] | Potency [16] | Potency [17] | Potency [18] | Potency [19] | activation [20] -1.29% and 1.99%

Cc1cccc([N+](=O)[O-])c1
inactive: caspase-3 activation [1] -1.23% | outcome [2] | outcome [3] | outcome [4] | outcome [5] | outcome [6] | outcome [7] | outcome [8] | outcome [9] | caspase-3 activation [10] 2.99% | Potency [11] | Potency [12] | Potency [13] | Potency [14] | Potency [15] | Potency [16] | Potency [17] | Potency [18] | Potency [19] | activation [20] -1.15% and 1.37%

Nc1ccccc1Cl
inactive: caspase-3 activation [1] -0.675% | outcome [2] | outcome [3] | outcome [4] | outcome [5] | outcome [6] | outcome [7] | outcome [8] | outcome [9] | caspase-3 activation [10] 1.48% | Potency [11] | Potency [12] | Potency [13] | Potency [14] | Potency [15] | Potency [16] | Potency [17] | Potency [18] | Potency [19] | activation [20] 0.951%

c1nc[nH]n1
inactive: caspase-3 activation [1] 0.542% | outcome [2] | outcome [3] | outcome [4] | outcome [5] | outcome [6] | outcome [7] | outcome [8] | outcome [9] | caspase-3 activation [10] -1.83% | Potency [11] | Potency [12] | Potency [13] | Potency [14] | Potency [15] | Potency [16] | Potency [17] | Potency [18] | Potency [19] | activation [20] -0.221%

CCSC(=O)Cl
inactive: caspase-3 activation [1] -0.54% | outcome [2] | outcome [3] | outcome [4] | outcome [5] | outcome [6] | outcome [7] | outcome [8] | outcome [9] | caspase-3 activation [10] -2.14% | Potency [11] | Potency [12] | Potency [13] | Potency [14] | Potency [15] | Potency [16] | Potency [17] | Potency [18] | Potency [19] | activation [20] 0.624%
